Measured values: the supplement of paper PMC6555819

Tests used:
Test in all cases: PBM binding z-score (relative to random genomic background probes); higher = stronger binding; sequences stand for … in GC…GCGATTGACAGCGTAGAATGAAGG
[1] = system: FXR:RXRa (NR concentration 270 nM, RXRa partner concentration 90 nM)
How it was run: (§1)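 Custom Agilent 4×180K protein-binding microarrays carried double-stranded probes, each with a 34-nt variable region. These regions held direct-repeat seeds, single-nucleotide variants, half-site ablations and random human genomic background sequences. Ligand-free nuclear receptor dimers were incubated on the arrays for 1 h, antibodies against each partner (one per run) detected binding, and scanned fluorescence was regression-normalized. Binding z-scores take the random background probes as reference.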

[2] = system: LXRa:RXRa (NR concentration 270 nM, RXRa partner concentration 90 nM)
How it was run: as §1

[3] = system: LXRa homodimer (NR concentration 270 nM)
How it was run: as §1

[4] = system: LXRb:RXRa (NR concentration 270 nM, RXRa partner concentration 90 nM)
How it was run: as §1

[5] = system: LXRb homodimer (NR concentration 270 nM)
How it was run: as §1

[6] = system: PPARa:RXRa (NR concentration 270 nM, RXRa partner concentration 90 nM)
How it was run: as §1

[7] = system: PPARg:RXRa (NR concentration 180 nM, RXRa partner concentration 90 nM)
How it was run: as §1

[8] = system: PPARg:RXRa 270nM:90nM, anti-RXR (NR concentration 270 nM, RXRa partner concentration 90 nM)
How it was run: as §1

[9] = system: PPARg:RXRa 30nM:10nM, anti-RXR (NR concentration 30 nM, RXRa partner concentration 10 nM)
How it was run: as §1

[10] = system: PPARg:RXRa 90nM:30nM, anti-RXR (NR concentration 90 nM, RXRa partner concentration 30 nM)
How it was run: as §1

[11] = system: PPARg:RXRa DBDmut IVT, anti-RXR (DBD mutation: RXRa K156A/R161A, NR concentration 270 nM, RXRa partner concentration 90 nM)
How it was run: as §1

[12] = system: PPARg:RXRa IVT, anti-PPARg (NR concentration 270 nM, RXRa partner concentration 90 nM)
How it was run: as §1

[13] = system: PPARg DBDmut:RXRa IVT, anti-PPARg (DBD mutation: PPARg1 K132A/R137A, NR concentration 270 nM, RXRa partner concentration 90 nM)
How it was run: as §1

[14] = system: PPARg DBDmut IVT, anti-PPARg (DBD mutation: PPARg1 K132A/R137A, NR concentration 270 nM)
How it was run: as §1

[15] = system: PPARg homodimer (NR concentration 180 nM)
How it was run: as §1

[16] = system: PXR:RXRa (NR concentration 270 nM, RXRa partner concentration 90 nM)
How it was run: as §1

[17] = system: PXR homodimer (NR concentration 270 nM)
How it was run: as §1

[18] = system: RARa:RXR (NR concentration 270 nM, RXRa partner concentration 90 nM)
How it was run: as §1

[19] = system: RARa homodimer (NR concentration 270 nM)
How it was run: as §1

Sequence	PBM binding z-score [1]	PBM binding z-score [2]	PBM binding z-score [3]	PBM binding z-score [4]	PBM binding z-score [5]	PBM binding z-score [6]	PBM binding z-score [7]	PBM binding z-score [8]	PBM binding z-score [9]	PBM binding z-score [10]	PBM binding z-score [11]	PBM binding z-score [12]	PBM binding z-score [13]	PBM binding z-score [14]	PBM binding z-score [15]	PBM binding z-score [16]	PBM binding z-score [17]	PBM binding z-score [18]	PBM binding z-score [19]
TAGCCTAGGTCAGATCGGGGCAGTATACGCTATA	3.05	1.42	-0.378	1.22	0.212	1.93	0.989	1.43	0.0966	0.842	1.23	1.66	0.079	-0.613	-0.167	1.89	-0.84	0.828	-0.404
CCGACGGGGGCAAGGTTACCATAACGCACAGCCA	3.14	3.01	0.301	4.21	3.34	3.96	2.74	3.36	1.37	2.84	1.63	2.94	2.07	2.52	1.9	2.63	0.67	3.36	0.881
AGTCAAAGTTCACGACGAGGTAACGTAAAGCACG	7.08	6.16	3.15	3.94	0.875	5.45	7.81	7.17	4.47	6.41	0.0759	3.83	0.65	1.24	4	5.24	2.18	5	1.23
AGTCCAAGTTCACTAGGTAACGTAAGATTCAGCT	1.35	1.68	0.49	0.985	0.056	2.69	2.6	2.95	0.796	1.91	2.21	3.58	1.01	0.63	0.72	2.45	2.13	1.17	0.555
CCTACTGGGCCATTCAGAGGACATTGATCATATG	-0.067	-0.34	0.339	-0.405	-0.12	0.0535	0.784	0.44	-0.132	-0.17	4.5	3.41	0.559	-0.35	-0.295	-0.327	0.096	-0.457	-0.467
AGTCATAGTTCACTAGGTAACGTAAGATTCAGCT	0.829	1.51	0.415	1.11	0.233	3.01	3.89	3.82	1.59	2.88	1.88	3.43	1.06	0.768	1.27	1.17	0.241	1.21	0.337
TAGCCTAGGTCCTTCAGGGGCCAGTATAGAAAGC	-0.77	-0.784	-0.674	-0.628	-0.884	-0.292	-0.229	-0.451	-0.73	-0.359	-1.03	-0.0823	-0.672	0.051	-0.932	-0.686	-0.979	-0.334	-0.852
CCTAGCAGGCCAATCGGGGTCACTCAAGGCTTGA	4.42	4.3	0.394	3.97	-0.646	4.79	2.8	3.72	0.796	2.75	2.04	3.14	-0.484	-1.21	3.42	6.01	1.7	6.08	0.0938
CGAACTAGGTCAGAACAGGACATTGAAGGATGAT	1.42	1.55	0.178	0.649	-0.13	3.32	5.42	4.48	1.68	3.62	7.08	7.32	2.82	2.2	1.27	1.96	0.214	1.66	0.708
AGTCAAAGTTCACGAGGTAACGTAAGATTCAGCT	7.1	6.36	3.51	4.18	1.13	5.7	7.78	7.53	4.79	7.08	1.37	4.03	1.17	0.67	2.91	5.13	2.45	4.95	1.29
TAGCCTAGGTCAGATCGGGCCAGTCTACGCTATA	1.89	1.15	-0.542	0.223	-0.401	1.82	0.647	0.822	-0.388	0.205	0.403	1.41	-0.912	-0.787	-0.159	1.18	-0.895	1.05	-1.11
CGTCTAAGGTCAGCAGGTCAGTGAAAGCGACGTG	6.71	4.48	0.785	3.61	0.0498	5.3	4.86	5.46	1.6	4.03	3.72	3.7	0.756	0.144	5.12	4.16	0.612	5.94	2.05
ATCTCTAGGTAAAGTTCATTGAAAGATCGATAGA	2.67	3.78	4.69	2.63	1.81	3.5	4.69	5.51	3.5	5.54	2.31	2.83	2.23	2	2.58	4.46	5.32	2.76	2.29
CGTCAAAGTTCAAGGTTACGTAACAGAAAGCAGC	6.96	5.9	2.46	4.07	1.18	5.3	4.97	5.43	2.35	4.26	0.998	2.75	1.55	1.22	2.53	4.66	2.48	4.11	1.38
CTCGAAAGGTCGGTTGAGGTGAGTAAACGGATAA	2.7	1.73	-0.0936	1.39	-0.228	2.84	0.202	1.25	0.048	0.00835	-0.271	0.901	0.0903	-0.255	0.98	3	0.167	2.19	0.141
